The full ranking holds about 33,000 sequences; the median of “E-score (-0.5 to 0.5)” is about -0.04, and the highest 2% start at about 0.36. What follows is part of a selection rich in the highest values, with near analogues and random picks from the rest.
The sequences below were run against T1, Hmlalpha2 (UniProt P0CY09) (assay: PBM E-score (8-mer binding enrichment) (E-score (-0.5 to 0.5)); higher = stronger / more preferred TF binding). Conditions: protein concentration: 200 nM; construct: GST-full length.
T1 sequence: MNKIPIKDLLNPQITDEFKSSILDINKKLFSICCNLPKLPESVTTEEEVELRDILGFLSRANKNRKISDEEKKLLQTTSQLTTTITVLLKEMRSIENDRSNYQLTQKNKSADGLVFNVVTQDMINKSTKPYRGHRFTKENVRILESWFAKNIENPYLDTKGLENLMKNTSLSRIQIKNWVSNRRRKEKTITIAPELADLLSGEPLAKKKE
Method in brief: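 GST-tagged yeast TFs (full-length or DNA-binding domain) were made by PURExpress in vitro transcription/translation and applied at about 100-200 nM to universal all-10-mer Agilent arrays. The arrays were made double-stranded by primer extension, on fresh or once-stripped slides. Bound protein was detected with fluorescent anti-GST, and scans were normalised with masliner. Each ungapped eight-base word, pooled with its reverse complement, received an E-score (modified Wilcoxon-Mann-Whitney statistic) from the Universal PBM Analysis Suite.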
ACTGTTAG was tested, and the “PBM E-score” value was -0.13. In the case of GTGTACTA, the “PBM E-score” value is reported as 0.311. In the case of GTGGCTGA, the “PBM E-score” value is reported as -0.248. With CAAACACG the “PBM E-score” value was 0.314. With AAGCGGGG the “PBM E-score” value was -0.0783. ATCTACGC was tested, and the “PBM E-score” value was 0.368. For GTTACAAA, the “PBM E-score” value was 0.303. In the case of GAAGACAC, the “PBM E-score” value is reported as 0.0337. With CTATGTGA the “PBM E-score” value was 0.172. ATCTCCTG was tested, and the “PBM E-score” value was -0.0358. AAGCGTGG was tested, and the “PBM E-score” value was -0.0995. GGAAAAAC was tested, and the “PBM E-score” value was 0.0566. With GAGTAAAA the “PBM E-score” value was 0.237. CATAAACA was tested, and the “PBM E-score” value was 0.384. For ATCTGAGC, the “PBM E-score” value was -0.0204. AGTGCCAC was tested, and the “PBM E-score” value was -0.215. For ATGTTTCC, the “PBM E-score” value was 0.0968. GGTACATA was tested, and the “PBM E-score” value was 0.141. With AGATGTAG the “PBM E-score” value was 0.094. CCGCGTAC was tested, and the “PBM E-score” value was 0.266. With CTCTGCCA the “PBM E-score” value was -0.219. GGCCAGCC was tested, and the “PBM E-score” value was -0.192. With GTCGCGTA the “PBM E-score” value was 0.414. In the case of ACGTTAAG, the “PBM E-score” value is reported as 0.255. In the case of GGCTTGAC, the “PBM E-score” value is reported as -0.093. With GCTGTATA the “PBM E-score” value was 0.153. In the case of CATTACCC, the “PBM E-score” value is reported as -0.00064. For ATAGCAGA, the “PBM E-score” value was 0.00582. AACGTAAT was tested, and the “PBM E-score” value was 0.379. ATGTAGTA was tested, and the “PBM E-score” value was 0.391. In the case of ATGTATTG, the “PBM E-score” value is reported as 0.416. For AGTTTCGG, the “PBM E-score” value was -0.031. In the case of CCATATTA, the “PBM E-score” value is reported as 0.063. TGTTTTAA was tested, and the “PBM E-score” value was 0.382. GTTAAACA was tested, and the “PBM E-score” value was 0.375. In the case of TCAACAGA, the “PBM E-score” value is reported as 0.149. In the case of CCTTAACA, the “PBM E-score” value is reported as 0.291. ACGTTATA was tested, and the “PBM E-score” value was 0.275. With GCTTTACC the “PBM E-score” value was 0.21. In the case of AGCATGTC, the “PBM E-score” value is reported as 0.267. With ATTACAAC the “PBM E-score” value was 0.4. CGATTAAC was tested, and the “PBM E-score” value was 0.149. With AACGTGTG the “PBM E-score” value was 0.233. For GCATTGAC, the “PBM E-score” value was 0.0683. AGACACAT was tested, and the “PBM E-score” value was 0.128. For GCTGCAGC, the “PBM E-score” value was -0.305. For ATTAGCGC, the “PBM E-score” value was 0.0131. For GTTAAAAA, the “PBM E-score” value was 0.369. In the case of GGTTCTCA, the “PBM E-score” value is reported as -0.0328. With AAAATTGG the “PBM E-score” value was -0.167. CATACCCA was tested, and the “PBM E-score” value was 0.182. With AGCGTTGG the “PBM E-score” value was -0.0565. With AACATTTA the “PBM E-score” value was 0.242. With ACCAGAGA the “PBM E-score” value was -0.144. In the case of CTTTGTAC, the “PBM E-score” value is reported as 0.2. For CGCGCACA, the “PBM E-score” value was 0.133. For CTGCCTGC, the “PBM E-score” value was -0.252. With AATCATGA the “PBM E-score” value was 0.0793. In the case of CTACAGAG, the “PBM E-score” value is reported as 0.184. With GAACACGA the “PBM E-score” value was 0.287. In the case of CTGTAAAC, the “PBM E-score” value is reported as 0.31. For TAGCGTAA, the “PBM E-score” value was 0.278. For ATACATCA, the “PBM E-score” value was 0.334. With GGCTTAAA the “PBM E-score” value was -0.0594. For GATACTCA, the “PBM E-score” value was -0.0664. With CTTGTACA the “PBM E-score” value was 0.403. For ATTGGTAG, the “PBM E-score” value was 0.0446. In the case of AACATGAT, the “PBM E-score” value is reported as 0.439. CTTGTAGA was tested, and the “PBM E-score” value was 0.253. GTTATGTA was tested, and the “PBM E-score” value was 0.419. CTGTATAA was tested, and the “PBM E-score” value was 0.209. In the case of ATTTTTAC, the “PBM E-score” value is reported as 0.368. For CTTTTACC, the “PBM E-score” value was 0.139. With AACACGAC the “PBM E-score” value was 0.424. For CCCATACC, the “PBM E-score” value was -0.159. In the case of AATGTAGT, the “PBM E-score” value is reported as 0.249. With CTCGAGTC the “PBM E-score” value was -0.178. With AGGGGTTG the “PBM E-score” value was -0.253. In the case of AAATCCGG, the “PBM E-score” value is reported as -0.18. For CTGCCAGA, the “PBM E-score” value was -0.232. For GGTTAAAA, the “PBM E-score” value was 0.28. CTGTTTTA was tested, and the “PBM E-score” value was 0.0458. GACATATA was tested, and the “PBM E-score” value was 0.163. For GCATAAGC, the “PBM E-score” value was 0.119. With GCATGTCA the “PBM E-score” value was 0.36. In the case of ATGTATTA, the “PBM E-score” value is reported as 0.428. With CCCCGCAC the “PBM E-score” value was -0.201. For GACGTGGA, the “PBM E-score” value was -0.209. CACACGCA was tested, and the “PBM E-score” value was 0.19. For GACTACAC, the “PBM E-score” value was 0.362. For AGCGTAAA, the “PBM E-score” value was 0.22. In the case of AGATTACT, the “PBM E-score” value is reported as 0.141. ATGACGCC was tested, and the “PBM E-score” value was -0.105. In the case of TACATGAA, the “PBM E-score” value is reported as 0.45. With GCGCGAAA the “PBM E-score” value was 0.189. With CTGTGTCA the “PBM E-score” value was 0.0766. For TGATGTAA, the “PBM E-score” value was 0.389. In the case of CACATGGG, the “PBM E-score” value is reported as -0.0456. In the case of GAATGTAC, the “PBM E-score” value is reported as 0.16. In the case of AACACTTC, the “PBM E-score” value is reported as 0.138. AGTATGCG was tested, and the “PBM E-score” value was 0.0952. For CGACTGAC, the “PBM E-score” value was -0.137. With ACCATGTG the “PBM E-score” value was 0.188. For ACAACCAT, the “PBM E-score” value was 0.278. With GCTGTAAA the “PBM E-score” value was 0.336. For AAACGCTC, the “PBM E-score” value was -0.144. For ACCAACAA, the “PBM E-score” value was 0.198. For ATGTCATC, the “PBM E-score” value was 0.0953. In the case of TACATATA, the “PBM E-score” value is reported as 0.374. With CGTGTAAG the “PBM E-score” value was 0.467. For GAGTGTAC, the “PBM E-score” value was 0.0265. ATGTTAAT was tested, and the “PBM E-score” value was 0.447. GATTACCC was tested, and the “PBM E-score” value was 0.109. In the case of AGTCGCGA, the “PBM E-score” value is reported as -0.0755. With GCACACAA the “PBM E-score” value was 0.155. AGACTCGA was tested, and the “PBM E-score” value was -0.211. For CAAGAATG, the “PBM E-score” value was -0.0486. In the case of CCGCGTTA, the “PBM E-score” value is reported as 0.336. In the case of GAAATACA, the “PBM E-score” value is reported as 0.346. In the case of GTATGTTA, the “PBM E-score” value is reported as 0.414. In the case of ATTACGTA, the “PBM E-score” value is reported as 0.431. With ATGTTACG the “PBM E-score” value was 0.351. CTTATACA was tested, and the “PBM E-score” value was 0.252. In the case of ATTACAGG, the “PBM E-score” value is reported as 0.352. For CAAACCCG, the “PBM E-score” value was -0.0693. In the case of CGCGTAAG, the “PBM E-score” value is reported as 0.369. For ACGTTAAC, the “PBM E-score” value was 0.281. With CTACATCA the “PBM E-score” value was 0.222. For CACGTGAA, the “PBM E-score” value was 0.108. With AATCTACT the “PBM E-score” value was 0.098. With GAACATAA the “PBM E-score” value was 0.191. With CCAACATA the “PBM E-score” value was 0.314. For CCCTGGGC, the “PBM E-score” value was -0.302. TGATCAAA was tested, and the “PBM E-score” value was -0.137. With CAAAGGTC the “PBM E-score” value was -0.233. With GCGCGTGA the “PBM E-score” value was 0.134. For CTATGTAC, the “PBM E-score” value was 0.401. CGGGATAC was tested, and the “PBM E-score” value was -0.16. GCCACGAC was tested, and the “PBM E-score” value was -0.0179. For GACATGGC, the “PBM E-score” value was 0.224. With TCAGCGGA the “PBM E-score” value was -0.169. In the case of ATAGCGAC, the “PBM E-score” value is reported as 0.106. With AAATAACA the “PBM E-score” value was 0.316. GAAGGCCA was tested, and the “PBM E-score” value was -0.38. In the case of GTCAACAC, the “PBM E-score” value is reported as 0.358. In the case of AGAAGGCC, the “PBM E-score” value is reported as -0.213. With ATGAACAT the “PBM E-score” value was 0.323. For TGCGTTAA, the “PBM E-score” value was 0.397. For ATTACAAA, the “PBM E-score” value was 0.414. With CGTGTCAA the “PBM E-score” value was 0.438. For AAATGCTG, the “PBM E-score” value was 0.229. For AGGTGTAA, the “PBM E-score” value was 0.317. With TAATGTGA the “PBM E-score” value was 0.19. With AGACGATC the “PBM E-score” value was -0.29. In the case of CCTCTCCG, the “PBM E-score” value is reported as -0.305. In the case of AAACGTGG, the “PBM E-score” value is reported as -0.0689. With AATACACG the “PBM E-score” value was 0.473. With TCTAAGCA the “PBM E-score” value was -0.0643. For CTGTCCAA, the “PBM E-score” value was -0.0758. In the case of ACACGGGC, the “PBM E-score” value is reported as 0.325. In the case of CTTGAGGA, the “PBM E-score” value is reported as -0.227. In the case of CGATGTAC, the “PBM E-score” value is reported as 0.221. CCCCTGTC was tested, and the “PBM E-score” value was -0.152. CTCGAACA was tested, and the “PBM E-score” value was 0.112. In the case of CACGTTAG, the “PBM E-score” value is reported as 0.113. GTTGTATA was tested, and the “PBM E-score” value was 0.38. In the case of CACGTAAG, the “PBM E-score” value is reported as 0.244. GGCCGACA was tested, and the “PBM E-score” value was -0.247. For CTCCTCGC, the “PBM E-score” value was -0.164. For GCATGTAA, the “PBM E-score” value was 0.485. With CGTTTACA the “PBM E-score” value was 0.452. In the case of CCGGACCG, the “PBM E-score” value is reported as -0.303. In the case of AGGATATG, the “PBM E-score” value is reported as -0.0728. For AGTAGTGC, the “PBM E-score” value was -0.153. With CTCGTGGA the “PBM E-score” value was -0.107. With TCAAGCCA the “PBM E-score” value was -0.0161. For ATCACGAT, the “PBM E-score” value was -0.0443.

— the supplement of paper PMC3334620
